Compound activity (PubChem)
PI5P4Ka inh = blocks human PI5P4K alpha kinase activity; P48426; PI5P4Kalpha enzyme, ADP-Glo luminescence, 60 min; stronger effect = lower value; max response, %; 330,000 compounds, 1.2% hits; AID 652105; active means max response of -50% or lower; inconclusive means between -30% and -50%; inactive means -30% or higher; further: value at the top dose of about 77 µM
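Single end-point luminescence (ADP-Glo) quantified ADP from PI5P4Kalpha turnover; ATP 5 microM final, 1 h at RT, 0.1% CHAPS and 0.28 mM EGTA in HEPES pH 7.4.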
FEN1 inh = inhibitors of human flap endonuclease 1; Recombinant FEN1 flap cleavage, fluorescence, 15 min; 390,000 compounds, 0.35% hits; Potency, µM (titrated, usually from 114 µM), inactives show at the top dose activity change, negative = inhibition, most hits filed as inhibitors; AID 588795; P39748; further: potency means the concentration at half of the fitted maximal effect; nearly all actives have a fitted effect of over 65% in size
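Nuclease activity of 10 nM FEN1 was measured after 15 min of room-temperature exposure to titrated compounds, by adding 50 nM flap substrate and reading plates at 0 and 15 min.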
BLM helicase inh = inhibitors of human Bloom syndrome helicase BLM. recombinant BLM DNA unwinding, fluorescence dequenching. Potency, µM (doses to about 56.1 µM), for inactives: at the highest dose activity change, negative = inhibition, hits mostly inhibitors. 350,000 compounds, 0.2% hits;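 further: potency means the concentration at half of the fitted maximal effect; plate controls were vehicle for no effect and no enzyme for full effect; nearly all actives have a fitted effect of over 35% in size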
WRN inhibitor = blocks human WRN helicase | WRN helicase unwinding, fluorescent forked duplex, kinetic | 360,000 compounds, 0.46% hits | Potency, µM (series often up to 114 µM), for inactives: at the top dose activity change, negative = inhibition, actives largely listed as inhibitors | Q14191; further: potency means the concentration at half of the fitted maximal effect; nearly all actives have a fitted effect of over 55% in size
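Kinetic red-fluorescence monitoring (525/598 nm) tracks WRN helicase activity after 100 nM fluorophore-quencher forked duplex and 2 mM ATP are added to 20 nM enzyme pretreated 15 min at room temperature with compound.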
RECQ1 inh = inhibitors of human RECQ1 DNA helicase. P46063. RECQ1 DNA unwinding, red fluorescence kinetic read. Potency, µM (titrated, usually from 57.3 µM), for the others: top-dose activity, negative = inhibition, usual class: inhibitors. 240,000 compounds, 0.54% hits;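 further: potency means the concentration at half of the fitted maximal effect; plate controls were vehicle for no effect and no enzyme for full effect; nearly all actives have a fitted effect of over 30% in size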
Target sequence (P46063 whole entry, looked up): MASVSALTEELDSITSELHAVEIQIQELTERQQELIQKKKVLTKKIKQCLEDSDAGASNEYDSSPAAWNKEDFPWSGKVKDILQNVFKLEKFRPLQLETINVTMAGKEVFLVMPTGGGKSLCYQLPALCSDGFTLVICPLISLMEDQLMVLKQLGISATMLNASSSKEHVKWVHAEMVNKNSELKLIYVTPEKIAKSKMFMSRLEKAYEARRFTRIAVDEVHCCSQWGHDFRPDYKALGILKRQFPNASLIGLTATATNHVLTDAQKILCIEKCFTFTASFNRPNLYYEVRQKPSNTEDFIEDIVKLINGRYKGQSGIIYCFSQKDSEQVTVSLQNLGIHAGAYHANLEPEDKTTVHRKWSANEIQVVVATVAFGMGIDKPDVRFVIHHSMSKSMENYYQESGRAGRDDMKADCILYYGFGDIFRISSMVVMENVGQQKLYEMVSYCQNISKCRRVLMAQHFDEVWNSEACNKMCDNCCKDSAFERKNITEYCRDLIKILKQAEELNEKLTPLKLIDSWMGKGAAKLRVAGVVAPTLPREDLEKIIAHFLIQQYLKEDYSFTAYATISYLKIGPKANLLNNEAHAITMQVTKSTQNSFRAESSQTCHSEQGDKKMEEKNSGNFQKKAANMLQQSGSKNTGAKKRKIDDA
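RECQ1T1 50 nM; forked duplex (20 bp + 30-nt ss tails) 200 nM, ATP 2 mM final; pH 8.0, 2 mM MgCl2, 2.5 ug/ml poly(dI-dC); 15 min compound preincubation; discontinuous kinetic read over 2 h at RT.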
APEX1 inh = blocks human APE1 abasic DNA cleavage; P27695; recombinant APE1, TAMRA/BHQ-2 abasic DNA cleavage fluorescence; Potency, µM (titrated, usually from 65.8 µM), without a hit: top-dose activity change, negative = inhibition, actives largely listed as inhibitors; 350,000 compounds, 0.35% hits;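 further: potency means the concentration at half of the fitted maximal effect; plate controls were vehicle for no effect and reference inhibitor for full effect; nearly all actives have a fitted effect of over 55% in size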
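Incision of a quenched TAMRA/BHQ-2 THF abasic-site duplex (50 nM) by 0.75 nM APE1, after 15 min compound preincubation, measured as fluorescence increase over three 60 s reads. Values normalized to buffer, DMSO and NSC13755 control wells.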
* marks the source's active call; other numbers are inactive results; [ ] = another dose, or the depositor's remark. Most compounds without a hit are left out; they make up all but 1.5% or so of the library. Unless noted, the call rests on the fitted dose curve; in most records, active means well fitted curve in the direction sought with a large enough effect; inconclusive means small, poorly fitted or top-dose-only effect, or another doubt; inactive means no such curve, though single readings can be large; an effect the other way counts as inactive or inconclusive. Unless noted, on the % scale 0 is the no-effect control and ±100 the full control effect.

Screening COc1ccc(NC(=S)Nc2ccc3nsnc3c2)cc1 returned PI5P4Ka inh -19.3, FEN1 inh inconclusive, BLM helicase inh 3.98µM*, WRN inhibitor inconclusive, RECQ1 inh 13.9% and APEX1 inh -0.9%.
For Cc1ccc(Cl)c2c1=NC(=O)C=2c1[nH]c(=S)[nH]c1O the results were PI5P4Ka inh -74.8*, FEN1 inh -14.4%, BLM helicase inh 1.0%, WRN inhibitor -3.3%, RECQ1 inh -4.0% and APEX1 inh 1.8%.
For COc1cc(CN(C(=O)c2ccc(Cl)cc2)C2CCS(=O)(=O)C2)cc(OC)c1OC (configuration not stated) the results were FEN1 inh 2.8% and BLM helicase inh -5.4%.
Cc1ccc(C2C(C#N)=C(N)Oc3n[nH]c(-c4ccccc4)c32)o1 (configuration not stated) was read as PI5P4Ka inh -67.0*, FEN1 inh -17.0%, BLM helicase inh -4.8%, WRN inhibitor inconclusive, RECQ1 inh 2.4% and APEX1 inh 18.3%.
Screening O=C(N/N=C/c1ccc([N+](=O)[O-])s1)c1cccc(Br)c1 returned PI5P4Ka inh -11.8, FEN1 inh 3.6%, BLM helicase inh -16.9%, WRN inhibitor -13.0%, RECQ1 inh -10.2% and APEX1 inh 22.4µM*.
Screening Cc1ccccc1CNC(=O)c1ccc(NC(=O)c2nsc3ccccc23)cc1 returned FEN1 inh 7.2% and BLM helicase inh -8.2%.
`CN(C)c1ccc(/C=C/c2c(Cl)cnc3ccccc23)cc1` gave FEN1 inh 8.1%.
Screening O=C1c2cccc3cccc(c23)C(=O)C1(O)O returned PI5P4Ka inh inconclusive, FEN1 inh 1µM* and WRN inhibitor 20µM*.
`COc1ccc(Br)cc1C(=O)NC(=S)Nc1ccc(Cl)c(C(=O)O)c1` gave PI5P4Ka inh -65.4*, FEN1 inh -4.6%, BLM helicase inh -4.3%, WRN inhibitor -15.9%, RECQ1 inh inactive and APEX1 inh -2.7%.
Screening CCCCCCCCCCCCCCCC[n+]1cccc2ccccc21 returned PI5P4Ka inh -59.1*, FEN1 inh 79.4µM*, BLM helicase inh -9.2%, WRN inhibitor inconclusive, RECQ1 inh -5.5% and APEX1 inh 16.9%.
Screening CCCCCCCCCCCC[n+]1ccc(C)c2ccccc21 returned FEN1 inh 35.5µM*.
Screening COc1ccccc1-c1cc(-c2ccc(O)cc2)nc(N)c1C#N returned PI5P4Ka inh -7.5, FEN1 inh -25.0%, BLM helicase inh 31.6µM*, WRN inhibitor -1.3% and APEX1 inh 26.7µM*.
For C=CCNC(=O)c1cc([N+](=O)[O-])cc2c(=O)[nH]c(Nc3ccc(Cl)c(Cl)c3)nc12 the results were BLM helicase inh -18.6%, RECQ1 inh 7.08µM* and APEX1 inh 7.94µM*.
For Cc1ccc(S(=O)(=O)c2cc(Nc3ccccc3)ccc2O)cc1 the results were PI5P4Ka inh -6.1, FEN1 inh inconclusive, WRN inhibitor -15.3% and APEX1 inh -17.6%.
For COc1ccc(C(=O)Nc2ccc(-c3n[nH]c(=S)o3)cc2)cc1OC the results were PI5P4Ka inh -52.8*, FEN1 inh 8.7%, BLM helicase inh -6.5%, WRN inhibitor -9.0% and APEX1 inh 35.0%.
Screening Cc1ncsc1CCOC(=O)c1ccc(N2CCOCC2)c([N+](=O)[O-])c1 returned PI5P4Ka inh 1.9, FEN1 inh 7.7%, BLM helicase inh -0.2%, WRN inhibitor 5.2%, RECQ1 inh 1.8% and APEX1 inh -4.2%.
`CC(/C=C/C=C(C)/C=C/C(=O)O)=C\C=C\C=C(C)\C=C\C=C(C)\C=C\C(=O)O` gave RECQ1 inh 11.2µM* and APEX1 inh 2.51µM*.
Screening CS(=O)(=O)c1cc([N+](=O)[O-])c(Sc2nc3ccccc3[nH]2)c([N+](=O)[O-])c1 returned FEN1 inh -15.6%, BLM helicase inh -2.4%, WRN inhibitor 56.2µM*, RECQ1 inh -1.5% and APEX1 inh 9.6%.
Screening COc1ccc(OC)c(N2C(N)=NC(N)=NC23CCCC3)c1 returned PI5P4Ka inh -6.0, FEN1 inh -2.0%, BLM helicase inh 3.0%, WRN inhibitor 2.5%, RECQ1 inh -4.2% and APEX1 inh 0.8%.
O=C(Nc1cccc(C(F)(F)F)c1)c1ccc2snnc2c1 was read as FEN1 inh 17.7% and BLM helicase inh -0.1%.
O=S(=O)(O)c1cccc(N=Nc2c(O)ccc3ccccc23)c1 was read as PI5P4Ka inh -54.3*, FEN1 inh inconclusive, BLM helicase inh -8.1%, WRN inhibitor -14.8%, RECQ1 inh -14.0% and APEX1 inh inconclusive.
Screening CCOc1ccc(NC(=S)Nc2ccc3nsnc3c2)cc1 returned PI5P4Ka inh -11.6, FEN1 inh -30.8%, BLM helicase inh 3.98µM*, WRN inhibitor -4.9%[11.6 µM], RECQ1 inh 1.4% and APEX1 inh 5.8%.
Screening Cc1ccc(CCNc2nc3c(S(=O)(=O)c4ccccc4)nnn3c3ccsc23)cc1 returned FEN1 inh 89.1µM* and BLM helicase inh -8.6%.
For CCC(=O)Nc1ccc(C)cc1-c1nc2ccccc2n(C(C)C(=O)Nc2ccccc2CC)c1=O (configuration not stated) the results were FEN1 inh -0.5% and BLM helicase inh -6.1%.
For CCOc1ccc(C2=CC(c3cc(Br)ccc3F)n3ncnc3N2)cc1Cl (configuration not stated) the results were FEN1 inh -22.6% and BLM helicase inh -7.5%.
COc1cc2c(NC3CCN(C)CC3)nc(N3CCCN(C)CC3)nc2cc1OCCCCCN was read as FEN1 inh 8.91µM*.
For COc1cc(/C=N/NC(=O)CSc2cc(C)c(Br)cc2C)ccc1O the results were PI5P4Ka inh -12.0, FEN1 inh -18.2%, BLM helicase inh -2.8%, WRN inhibitor -8.9%, RECQ1 inh -1.5% and APEX1 inh 3.9%.
For O=C1NNC(c2ccccc2)=N/C1=C\c1ccccc1Cl the results were PI5P4Ka inh -2.5, FEN1 inh 2.1%, BLM helicase inh inconclusive, WRN inhibitor -33.6%, RECQ1 inh -13.8% and APEX1 inh -6.5%.
